Results from PMC7862700, “An all-to-all approach to the identification of sequence-specific readers for epigenetic DNA modifications on cytosine”.

How the values were obtained:
Experiment in all cases: DAPPL (digital affinity profiling via proximity ligation, sequencing); 10 mM Tris-HCl pH 7.5, 50 mM NaCl, 1 mM DTT, 4% glycerol, room temperature, 30 min; GST-TFs on glutathione beads, 16-mer random dsDNA library, 0.1% formaldehyde crosslink after washing; high values mean tight binding
FLI1 = biological target: T1, FLI1 (Homo sapiens, UniProt Q01543 1-452); conditions: protein: recombinant; tags: N-terminal GST; dsDNA, one strand shown
T1 sequence: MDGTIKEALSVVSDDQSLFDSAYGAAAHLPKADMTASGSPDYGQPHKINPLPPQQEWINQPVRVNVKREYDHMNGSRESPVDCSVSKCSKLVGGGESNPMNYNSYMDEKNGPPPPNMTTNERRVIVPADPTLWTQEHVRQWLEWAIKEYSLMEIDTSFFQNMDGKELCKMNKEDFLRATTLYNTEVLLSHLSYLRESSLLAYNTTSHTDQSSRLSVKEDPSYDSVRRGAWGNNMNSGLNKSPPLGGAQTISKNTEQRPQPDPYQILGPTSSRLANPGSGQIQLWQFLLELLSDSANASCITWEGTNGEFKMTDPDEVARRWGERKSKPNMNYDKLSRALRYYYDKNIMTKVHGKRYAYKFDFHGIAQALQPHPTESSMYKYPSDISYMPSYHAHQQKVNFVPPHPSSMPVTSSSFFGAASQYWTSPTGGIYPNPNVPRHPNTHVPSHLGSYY
Outline: (§1)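 Pools were built from human transcription factors expressed in yeast as GST fusions, captured on glutathione beads and DNA-barcoded, along with a tag-only sample. Incubation with 200 nmole of a 16-mer random double-stranded DNA library lasted 30 min at room temperature in Tris/NaCl/DTT/glycerol buffer, and was followed by washing, 0.1% formaldehyde crosslinking, proximity ligation, PCR amplification and Illumina NextSeq500 sequencing. Binding signal is the quotient of each hexamer's read frequency for a factor and its frequency for the tag-only sample.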

ELK1 = biological target: T2, ELK1 (Homo sapiens, UniProt P19419 1-428); conditions: protein: recombinant; tags: N-terminal GST; dsDNA, one strand shown
T2 sequence: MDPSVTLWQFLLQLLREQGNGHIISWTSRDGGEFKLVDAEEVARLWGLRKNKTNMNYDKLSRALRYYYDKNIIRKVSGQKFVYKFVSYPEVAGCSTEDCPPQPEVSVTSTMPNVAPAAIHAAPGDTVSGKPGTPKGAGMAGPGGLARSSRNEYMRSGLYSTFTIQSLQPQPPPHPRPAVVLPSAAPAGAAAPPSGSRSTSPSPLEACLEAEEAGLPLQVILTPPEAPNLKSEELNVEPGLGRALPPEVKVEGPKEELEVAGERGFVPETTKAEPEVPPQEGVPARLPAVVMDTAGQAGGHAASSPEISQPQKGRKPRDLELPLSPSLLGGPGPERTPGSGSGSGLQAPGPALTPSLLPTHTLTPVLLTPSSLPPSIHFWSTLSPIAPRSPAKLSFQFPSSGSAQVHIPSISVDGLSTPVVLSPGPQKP
Outline: as §1

GABPA = biological target: T3, GABPA (Homo sapiens, UniProt Q06546 1-454); conditions: protein: recombinant; tags: N-terminal GST; dsDNA, one strand shown
T3 sequence: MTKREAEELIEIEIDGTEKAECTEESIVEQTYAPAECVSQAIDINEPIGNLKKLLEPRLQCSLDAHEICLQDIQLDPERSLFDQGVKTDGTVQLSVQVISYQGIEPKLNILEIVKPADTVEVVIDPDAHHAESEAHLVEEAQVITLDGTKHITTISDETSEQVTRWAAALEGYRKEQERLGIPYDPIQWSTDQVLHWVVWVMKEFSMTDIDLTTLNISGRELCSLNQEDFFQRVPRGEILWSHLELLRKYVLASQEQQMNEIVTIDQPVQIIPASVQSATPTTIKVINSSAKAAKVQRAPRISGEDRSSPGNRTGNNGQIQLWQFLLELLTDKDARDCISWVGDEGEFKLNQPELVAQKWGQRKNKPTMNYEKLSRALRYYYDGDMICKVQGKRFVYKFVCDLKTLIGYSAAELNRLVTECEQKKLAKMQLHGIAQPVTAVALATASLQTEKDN
Outline: as §1

ERG = biological target: T4, ERG (Homo sapiens, UniProt P11308 1-479); conditions: protein: recombinant; tags: N-terminal GST; dsDNA, one strand shown
T4 sequence: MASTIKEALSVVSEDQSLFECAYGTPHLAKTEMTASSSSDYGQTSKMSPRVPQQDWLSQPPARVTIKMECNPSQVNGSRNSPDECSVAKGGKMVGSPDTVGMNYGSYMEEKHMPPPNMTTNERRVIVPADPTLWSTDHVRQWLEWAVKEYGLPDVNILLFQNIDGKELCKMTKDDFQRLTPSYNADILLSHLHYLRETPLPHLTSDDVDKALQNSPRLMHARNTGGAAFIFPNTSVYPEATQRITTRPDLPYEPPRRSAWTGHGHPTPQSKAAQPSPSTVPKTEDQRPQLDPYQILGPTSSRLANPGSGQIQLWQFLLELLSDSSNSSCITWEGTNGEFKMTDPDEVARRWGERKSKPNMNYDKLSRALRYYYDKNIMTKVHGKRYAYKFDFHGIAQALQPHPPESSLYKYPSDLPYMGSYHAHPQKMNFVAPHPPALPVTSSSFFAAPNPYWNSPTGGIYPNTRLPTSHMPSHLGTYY
Outline: as §1

ELF1 = ELF1 (Homo sapiens, UniProt P32519 1-619); conditions: protein: recombinant; tags: N-terminal GST; dsDNA, one strand shown
Sequence of ELF1 (P32519 whole entry): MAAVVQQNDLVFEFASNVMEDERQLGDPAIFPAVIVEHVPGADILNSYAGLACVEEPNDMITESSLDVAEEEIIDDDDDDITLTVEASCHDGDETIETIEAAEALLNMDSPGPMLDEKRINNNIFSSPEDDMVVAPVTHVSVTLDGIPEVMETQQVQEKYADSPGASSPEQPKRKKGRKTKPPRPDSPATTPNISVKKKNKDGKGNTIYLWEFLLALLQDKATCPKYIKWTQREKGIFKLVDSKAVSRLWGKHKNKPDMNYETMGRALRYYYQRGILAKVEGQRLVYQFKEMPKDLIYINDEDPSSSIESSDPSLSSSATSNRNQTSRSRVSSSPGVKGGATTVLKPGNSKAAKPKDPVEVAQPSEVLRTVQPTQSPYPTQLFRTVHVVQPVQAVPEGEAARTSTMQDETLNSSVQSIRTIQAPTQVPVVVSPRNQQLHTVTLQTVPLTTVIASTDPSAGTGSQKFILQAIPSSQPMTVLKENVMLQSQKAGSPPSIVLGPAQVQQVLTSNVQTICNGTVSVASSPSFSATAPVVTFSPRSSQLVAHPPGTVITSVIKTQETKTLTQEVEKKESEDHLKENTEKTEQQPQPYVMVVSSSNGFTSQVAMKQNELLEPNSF
Outline: as §1

EHF = biological target: T5, EHF (Homo sapiens, UniProt Q9NZC4 1-300); conditions: protein: recombinant; tags: N-terminal GST; dsDNA, one strand shown
T5 sequence: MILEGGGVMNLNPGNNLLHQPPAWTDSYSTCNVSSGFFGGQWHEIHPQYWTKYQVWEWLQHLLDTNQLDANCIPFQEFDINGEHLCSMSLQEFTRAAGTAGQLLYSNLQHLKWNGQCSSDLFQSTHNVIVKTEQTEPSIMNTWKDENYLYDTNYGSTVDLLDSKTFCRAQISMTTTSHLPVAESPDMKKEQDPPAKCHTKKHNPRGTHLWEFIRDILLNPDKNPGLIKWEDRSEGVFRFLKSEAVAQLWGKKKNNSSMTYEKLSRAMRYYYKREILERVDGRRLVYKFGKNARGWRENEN
Outline: as §1

SPI1 = SPI1 (Homo sapiens, UniProt P17947 1-270); conditions: protein: recombinant; tags: N-terminal GST; dsDNA, one strand shown
Outline: as §1

SPIB = SPIB (Homo sapiens, UniProt Q01892 1-262); conditions: protein: recombinant; tags: N-terminal GST; dsDNA, one strand shown
Sequence of SPIB (Q01892 whole entry): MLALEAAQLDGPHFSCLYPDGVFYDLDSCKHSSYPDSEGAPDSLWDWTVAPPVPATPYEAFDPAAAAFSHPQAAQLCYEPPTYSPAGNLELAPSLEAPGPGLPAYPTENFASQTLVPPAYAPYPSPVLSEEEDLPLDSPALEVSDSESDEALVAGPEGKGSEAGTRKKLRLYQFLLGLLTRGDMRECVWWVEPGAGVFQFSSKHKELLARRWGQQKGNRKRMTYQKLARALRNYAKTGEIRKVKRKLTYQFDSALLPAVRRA
Outline: as §1

ELK3 = biological target: T6, ELK3 (Homo sapiens, UniProt P41970 1-407); conditions: protein: recombinant; tags: N-terminal GST; dsDNA, one strand shown
T6 sequence: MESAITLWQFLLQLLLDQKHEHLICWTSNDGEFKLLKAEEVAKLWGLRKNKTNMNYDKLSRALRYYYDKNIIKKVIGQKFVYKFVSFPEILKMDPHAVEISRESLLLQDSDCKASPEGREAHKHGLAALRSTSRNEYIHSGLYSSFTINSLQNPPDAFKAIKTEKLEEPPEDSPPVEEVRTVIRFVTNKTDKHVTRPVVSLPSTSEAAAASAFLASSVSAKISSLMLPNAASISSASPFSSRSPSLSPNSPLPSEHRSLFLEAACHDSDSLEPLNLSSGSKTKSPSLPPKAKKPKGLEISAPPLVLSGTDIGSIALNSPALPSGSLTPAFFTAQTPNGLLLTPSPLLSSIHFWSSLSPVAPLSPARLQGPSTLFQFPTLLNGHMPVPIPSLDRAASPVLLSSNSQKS
Outline: as §1

FEV = biological target: T7, FEV (Homo sapiens, UniProt Q99581 1-238); conditions: protein: recombinant; tags: N-terminal GST; dsDNA, one strand shown
T7 sequence: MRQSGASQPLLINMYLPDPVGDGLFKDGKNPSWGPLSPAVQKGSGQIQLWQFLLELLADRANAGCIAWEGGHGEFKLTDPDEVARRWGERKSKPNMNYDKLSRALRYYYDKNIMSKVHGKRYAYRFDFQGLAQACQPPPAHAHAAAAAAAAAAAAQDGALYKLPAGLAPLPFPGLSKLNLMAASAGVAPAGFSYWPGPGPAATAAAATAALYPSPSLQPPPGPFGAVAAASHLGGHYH
Outline: as §1

ETV5 = ETV5 (Homo sapiens, UniProt P41161 1-510); conditions: protein: recombinant; tags: N-terminal GST; dsDNA, one strand shown
Sequence of ETV5 (P41161 whole entry): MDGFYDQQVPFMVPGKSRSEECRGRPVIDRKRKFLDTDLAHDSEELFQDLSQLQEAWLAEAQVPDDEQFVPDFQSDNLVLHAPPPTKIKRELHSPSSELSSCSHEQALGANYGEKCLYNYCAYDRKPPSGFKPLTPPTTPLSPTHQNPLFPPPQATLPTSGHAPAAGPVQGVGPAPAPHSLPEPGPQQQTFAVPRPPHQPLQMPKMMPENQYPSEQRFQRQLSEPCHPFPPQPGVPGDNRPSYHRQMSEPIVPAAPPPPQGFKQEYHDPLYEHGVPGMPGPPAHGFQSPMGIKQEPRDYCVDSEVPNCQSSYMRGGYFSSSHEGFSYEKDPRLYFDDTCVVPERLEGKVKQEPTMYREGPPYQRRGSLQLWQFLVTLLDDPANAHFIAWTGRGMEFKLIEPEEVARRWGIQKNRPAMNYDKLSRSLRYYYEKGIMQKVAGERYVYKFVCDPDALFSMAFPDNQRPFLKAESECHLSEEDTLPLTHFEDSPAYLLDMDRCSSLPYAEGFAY
Outline: as §1

HSF1 = HSF1 (Homo sapiens, UniProt Q00613 1-529); conditions: protein: recombinant; tags: N-terminal GST; chain copies: 3; dsDNA, one strand shown
Sequence of HSF1 (Q00613 whole entry): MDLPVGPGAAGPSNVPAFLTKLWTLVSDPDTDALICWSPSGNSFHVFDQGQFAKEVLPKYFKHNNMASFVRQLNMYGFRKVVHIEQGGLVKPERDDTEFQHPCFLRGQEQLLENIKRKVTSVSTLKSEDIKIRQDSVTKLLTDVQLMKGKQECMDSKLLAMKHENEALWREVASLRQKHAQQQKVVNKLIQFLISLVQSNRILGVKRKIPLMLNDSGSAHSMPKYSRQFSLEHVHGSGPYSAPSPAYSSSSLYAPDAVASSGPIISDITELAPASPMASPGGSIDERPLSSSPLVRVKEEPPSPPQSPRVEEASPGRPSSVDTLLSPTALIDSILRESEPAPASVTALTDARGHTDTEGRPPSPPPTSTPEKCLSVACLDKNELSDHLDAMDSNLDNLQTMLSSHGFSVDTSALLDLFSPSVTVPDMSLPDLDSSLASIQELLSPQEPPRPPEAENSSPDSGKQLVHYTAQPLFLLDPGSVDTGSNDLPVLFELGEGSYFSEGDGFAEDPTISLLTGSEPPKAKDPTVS
Outline: as §1

SPIC = biological target: T8, SPIC (Homo sapiens, UniProt Q8N5J4 1-248); conditions: protein: recombinant; tags: N-terminal GST; dsDNA, one strand shown
T8 sequence: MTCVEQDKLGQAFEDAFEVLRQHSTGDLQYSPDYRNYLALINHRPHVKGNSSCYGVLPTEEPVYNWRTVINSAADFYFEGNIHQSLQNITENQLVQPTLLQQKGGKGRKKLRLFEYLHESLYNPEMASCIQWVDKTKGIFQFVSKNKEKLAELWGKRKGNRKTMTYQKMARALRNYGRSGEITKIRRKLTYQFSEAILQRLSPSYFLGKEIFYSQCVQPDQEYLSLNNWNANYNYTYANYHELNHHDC
Outline: as §1

ELF4 = ELF4 (Homo sapiens, UniProt Q99607 1-663); conditions: protein: recombinant; tags: N-terminal GST; dsDNA, one strand shown
Sequence of ELF4 (Q99607 whole entry): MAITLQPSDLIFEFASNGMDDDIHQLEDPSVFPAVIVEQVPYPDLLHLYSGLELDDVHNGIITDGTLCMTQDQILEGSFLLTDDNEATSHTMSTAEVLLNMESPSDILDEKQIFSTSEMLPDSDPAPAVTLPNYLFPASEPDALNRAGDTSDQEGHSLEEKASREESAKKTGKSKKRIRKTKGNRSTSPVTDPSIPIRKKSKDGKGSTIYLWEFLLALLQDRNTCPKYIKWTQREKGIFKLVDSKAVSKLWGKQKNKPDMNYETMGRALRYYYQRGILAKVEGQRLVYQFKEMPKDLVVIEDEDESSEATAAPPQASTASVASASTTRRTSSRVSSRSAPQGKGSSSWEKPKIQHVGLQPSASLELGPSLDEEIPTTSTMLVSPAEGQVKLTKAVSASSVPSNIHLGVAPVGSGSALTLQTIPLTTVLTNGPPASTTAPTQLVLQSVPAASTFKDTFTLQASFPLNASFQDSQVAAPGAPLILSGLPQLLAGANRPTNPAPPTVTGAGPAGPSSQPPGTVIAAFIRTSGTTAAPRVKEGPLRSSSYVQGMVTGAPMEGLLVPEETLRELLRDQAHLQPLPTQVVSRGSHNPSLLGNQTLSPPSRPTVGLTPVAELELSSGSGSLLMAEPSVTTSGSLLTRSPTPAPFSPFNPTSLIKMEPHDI
Outline: as §1

ELK4 = biological target: T9, ELK4 (Homo sapiens, UniProt P28324-2 1-405); conditions: protein: recombinant; tags: N-terminal GST; dsDNA, one strand shown
T9 sequence: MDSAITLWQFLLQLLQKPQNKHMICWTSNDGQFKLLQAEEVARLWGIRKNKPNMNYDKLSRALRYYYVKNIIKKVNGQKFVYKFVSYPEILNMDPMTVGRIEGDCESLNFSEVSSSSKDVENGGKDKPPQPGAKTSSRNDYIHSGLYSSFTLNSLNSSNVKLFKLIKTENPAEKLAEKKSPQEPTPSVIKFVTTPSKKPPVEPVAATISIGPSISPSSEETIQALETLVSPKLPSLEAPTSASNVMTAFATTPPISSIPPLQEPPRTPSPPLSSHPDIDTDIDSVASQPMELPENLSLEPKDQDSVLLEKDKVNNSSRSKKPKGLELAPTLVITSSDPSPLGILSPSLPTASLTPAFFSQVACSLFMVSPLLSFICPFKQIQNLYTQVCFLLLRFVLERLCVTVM
Outline: as §1

ETV2 = biological target: T10, ETV2 (Homo sapiens, UniProt O00321 1-342); conditions: protein: recombinant; tags: N-terminal GST; dsDNA, one strand shown
T10 sequence: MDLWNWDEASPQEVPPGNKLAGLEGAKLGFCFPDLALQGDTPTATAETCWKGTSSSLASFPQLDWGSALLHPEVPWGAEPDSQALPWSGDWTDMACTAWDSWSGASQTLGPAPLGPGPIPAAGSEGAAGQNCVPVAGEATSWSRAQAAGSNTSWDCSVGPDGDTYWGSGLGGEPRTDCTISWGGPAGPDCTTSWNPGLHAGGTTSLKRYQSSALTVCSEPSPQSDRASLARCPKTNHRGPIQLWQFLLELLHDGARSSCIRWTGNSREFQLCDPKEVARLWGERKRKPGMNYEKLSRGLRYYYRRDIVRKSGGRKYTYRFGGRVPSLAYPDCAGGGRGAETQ
Outline: as §1

ELF3 = biological target: T11, ELF3 (Homo sapiens, UniProt P78545 1-371); conditions: protein: recombinant; tags: N-terminal GST; dsDNA, one strand shown
T11 sequence: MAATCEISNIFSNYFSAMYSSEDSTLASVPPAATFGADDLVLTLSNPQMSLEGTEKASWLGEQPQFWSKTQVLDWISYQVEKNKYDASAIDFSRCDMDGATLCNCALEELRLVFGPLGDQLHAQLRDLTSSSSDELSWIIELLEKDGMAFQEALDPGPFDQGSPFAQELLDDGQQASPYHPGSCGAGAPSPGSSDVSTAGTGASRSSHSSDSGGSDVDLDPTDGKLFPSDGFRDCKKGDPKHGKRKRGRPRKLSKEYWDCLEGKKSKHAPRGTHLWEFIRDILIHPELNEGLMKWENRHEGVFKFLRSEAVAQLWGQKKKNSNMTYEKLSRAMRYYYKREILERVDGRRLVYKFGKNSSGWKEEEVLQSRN
Outline: as §1

CRX = CRX (Homo sapiens, UniProt O43186 1-299); conditions: protein: recombinant; tags: N-terminal GST; dsDNA, one strand shown
Sequence of CRX (O43186 whole entry): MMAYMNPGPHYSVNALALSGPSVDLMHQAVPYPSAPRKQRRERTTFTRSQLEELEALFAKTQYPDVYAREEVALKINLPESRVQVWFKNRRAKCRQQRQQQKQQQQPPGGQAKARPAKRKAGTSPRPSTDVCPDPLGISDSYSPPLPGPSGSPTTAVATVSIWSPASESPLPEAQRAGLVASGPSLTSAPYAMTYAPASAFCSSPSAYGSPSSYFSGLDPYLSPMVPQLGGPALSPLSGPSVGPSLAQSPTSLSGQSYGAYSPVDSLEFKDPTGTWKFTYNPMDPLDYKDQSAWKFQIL
Outline: as §1

ETV1 = ETV1 (Homo sapiens, UniProt P50549 1-477); conditions: protein: recombinant; tags: N-terminal GST; dsDNA, one strand shown
Sequence of ETV1 (P50549 whole entry): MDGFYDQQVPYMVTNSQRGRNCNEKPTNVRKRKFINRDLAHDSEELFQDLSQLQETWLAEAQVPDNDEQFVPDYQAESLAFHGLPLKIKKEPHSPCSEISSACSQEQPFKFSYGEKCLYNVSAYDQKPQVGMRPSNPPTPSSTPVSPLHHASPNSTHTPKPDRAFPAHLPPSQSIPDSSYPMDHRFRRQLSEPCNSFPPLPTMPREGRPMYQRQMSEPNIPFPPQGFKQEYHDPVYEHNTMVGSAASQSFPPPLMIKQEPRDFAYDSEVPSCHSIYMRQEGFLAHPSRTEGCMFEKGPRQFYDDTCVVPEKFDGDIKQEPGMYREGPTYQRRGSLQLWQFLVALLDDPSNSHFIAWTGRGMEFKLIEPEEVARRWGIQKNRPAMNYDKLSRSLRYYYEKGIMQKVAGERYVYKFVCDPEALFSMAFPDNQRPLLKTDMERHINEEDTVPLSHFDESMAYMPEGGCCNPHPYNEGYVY
Outline: as §1

Sequence: ATTGGG
- binding signal (FLI1): 1.23 fold enrichment (6-mer frequency, TF over GST control)
- binding signal (ELK1): 1.24 fold enrichment (6-mer frequency, TF over GST control)
- binding signal (GABPA): 1.33 fold enrichment (6-mer frequency, TF over GST control)
- binding signal (ERG): 1.13 fold enrichment (6-mer frequency, TF over GST control)
- binding signal (ELF1): 1.21 fold enrichment (6-mer frequency, TF over GST control)
- binding signal (EHF): 1.24 fold enrichment (6-mer frequency, TF over GST control)
- binding signal (SPI1): 1.25 fold enrichment (6-mer frequency, TF over GST control)
- binding signal (SPIB): 1.26 fold enrichment (6-mer frequency, TF over GST control)
- binding signal (ELK3): 1.17 fold enrichment (6-mer frequency, TF over GST control)
- binding signal (FEV): 1.13 fold enrichment (6-mer frequency, TF over GST control)
- binding signal (ETV5): 1.26 fold enrichment (6-mer frequency, TF over GST control)
- binding signal (HSF1): 1.06 fold enrichment (6-mer frequency, TF over GST control)
- binding signal (SPIC): 1.26 fold enrichment (6-mer frequency, TF over GST control)
- binding signal (ELF4): 1.19 fold enrichment (6-mer frequency, TF over GST control)
- binding signal (ELK4): 1.18 fold enrichment (6-mer frequency, TF over GST control)
- binding signal (ETV2): 1.13 fold enrichment (6-mer frequency, TF over GST control)
- binding signal (ELF3): 1.22 fold enrichment (6-mer frequency, TF over GST control)
- binding signal (CRX): 1.22 fold enrichment (6-mer frequency, TF over GST control)
- binding signal (ETV1): 1.2 fold enrichment (6-mer frequency, TF over GST control)
